From PubChem BioAssay (EPA / NIEHS)
“And” between values parts separate entries of the source, which are not always exact repeats. Equal entries are not always repeated. Inconclusive results are not listed. A structure can be active in one record and inactive in another. The source made the active and inactive calls. The calls were made as follows, unless noted: active = hit-call score of the fitted dose curve at least 0.9, where 1 is the maximum; inactive = score below 0.9.

How the values were obtained:
[1] = read-out: solute carrier (SLC22A1), SLC22A1 (gene 6580); experiment: LTEA_HepaRG_SLC22A1: Life Technologies and Expression Analysis (LTEA) Assay for solute carrier (SLC22A1) using HepaRG (AID 2283524); conditions: mRNA level, 48 h; actives raise or lower the signal
Outline: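 Differentiated human HepaRG cells in serum-free induction medium, exposed 48 h in duplicate to 8-point half-log series from 100 µM top in 0.5% DMSO. SLC22A1 mRNA by TaqMan qRT-PCR normalized to ACTB, GAPDH, POLR2A; bidirectional fit versus DMSO.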

[2] = read-out: Pyruvate Dehydrogenase Kinase 4 (PDK4), PDK4 (gene 5166); experiment: LTEA_HepaRG_PDK4: Life Technologies and Expression Analysis (LTEA) Assay for Pyruvate Dehydrogenase Kinase 4 (PDK4) using HepaRG (AID 2283525); conditions: mRNA level, 48 h; actives raise or lower the signal
Outline: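 HepaRG cells plated 48 h, then switched to serum-free induction medium and exposed in duplicate for 48 h to 8 half-log concentrations from 100 uM in 0.5% DMSO. PDK4 mRNA measured by qRT-PCR, normalized to ACTB, GAPDH and POLR2A; bidirectional fit versus DMSO.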

[3] = read-out: NAD(P)H dehydrogenase [quinone] 1 (NQO1), NQO1 (gene 1728); experiment: LTEA_HepaRG_NQO1: Life Technologies and Expression Analysis (LTEA) Assay for NAD(P)H dehydrogenase [quinone] 1 (NQO1) using HepaRG (AID 2283526); conditions: mRNA level, 48 h; actives raise or lower the signal
Outline: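 Human HepaRG hepatic cells received chemicals for 48 h in serum-free induction medium with 0.5% DMSO, up to 100 uM. Expression was assessed by TaqMan qRT-PCR against housekeeping controls and fitted bidirectionally against DMSO.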

[4] = read-out: Nuclear factor erythroid 2-related factor 2 (Homo sapiens) (UniProt Q16236); experiment: LTEA_HepaRG_NFE2L2: Life Technologies and Expression Analysis (LTEA) Assay for Nuclear factor erythroid 2-related factor 2 (NFE2L2) Transcription Factor using HepaRG (AID 2283527); conditions: mRNA level, 48 h; actives raise or lower the signal
Outline: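 Differentiated human HepaRG cells, serum-free induction medium, exposed 48 h in duplicate to eight half-log concentrations up to 100 uM in 0.5% DMSO. NFE2L2 mRNA by Fluidigm TaqMan qRT-PCR, normalised to ACTB, GAPDH, POLR2A; bidirectional change versus DMSO.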

[5] = read-out: succinate dehydrogenase complex iron sulfur subunit B (SDHB), SDHB (gene 6390); experiment: LTEA_HepaRG_SDHB: Life Technologies and Expression Analysis (LTEA) Assay for succinate dehydrogenase complex iron sulfur subunit B (SDHB) using HepaRG (AID 2283528); conditions: mRNA level, 48 h; actives raise or lower the signal
Outline: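 HepaRG, 48 h exposure, 8-pt half-log series from 100 uM in 0.5% DMSO, duplicates. Readout: SDHB mRNA by Fluidigm qRT-PCR vs housekeeping genes; bidirectional fit relative to DMSO.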

[6] = read-out: Signal transducer and activator of transcription 3 (Homo sapiens) (UniProt P40763); experiment: LTEA_HepaRG_STAT3: Life Technologies and Expression Analysis (LTEA) Assay for Signal transducer and activator of transcription (STAT3) using HepaRG (AID 2283529); conditions: mRNA level, 48 h; actives raise or lower the signal
Outline: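 Differentiated HepaRG cells, serum-free induction medium, dosed 48 h in duplicate, 8 half-log concentrations from 100 uM in 0.5% DMSO. STAT3 mRNA by qRT-PCR, normalised to ACTB, GAPDH, POLR2A; bidirectional fit versus DMSO.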

[7] = read-out: solute carrier (SLCO1B1), SLCO1B1 (gene 10599); experiment: LTEA_HepaRG_SLCO1B1: Life Technologies and Expression Analysis (LTEA) Assay for solute carrier (SLCO1B1) using HepaRG (AID 2283530); conditions: mRNA level, 48 h; actives raise or lower the signal
Outline: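 HepaRG, serum-free induction medium, 48 h dosing, 8-pt half-log from 100 uM, 0.5% DMSO vehicle, duplicates. Readout: SLCO1B1 mRNA, qRT-PCR, ACTB/GAPDH/POLR2A normalization; up or down fit vs DMSO.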

[8] = read-out: sulfotransferase 2A1 (SULT2A1), SULT2A1 (gene 6822); experiment: LTEA_HepaRG_SULT2A1: Life Technologies and Expression Analysis (LTEA) Assay for sulfotransferase 2A1 (SULT2A1) using HepaRG (AID 2283531); conditions: mRNA level, 48 h; actives raise or lower the signal
Outline: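 Transcript levels of SULT2A1, quantified by qRT-PCR and normalized to three housekeeping genes, serve as the readout. Human HepaRG cultures receive test chemicals for 48 h at up to 100 uM in half-log steps, with 0.5% DMSO vehicle.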

[9] = read-out: Transforming Growth Factor (TGFA), TGFA (gene 7039); experiment: LTEA_HepaRG_TGFA: Life Technologies and Expression Analysis (LTEA) Assay for Transforming Growth Factor (TGFA) using HepaRG (AID 2283532); conditions: mRNA level, 48 h; actives raise or lower the signal
Outline: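 Differentiated HepaRG cells exposed 48 hours in serum-free induction medium, 0.5% DMSO vehicle, 8-point half-log series from 100 uM, in duplicate. TGFA mRNA by TaqMan qRT-PCR, normalised to ACTB, GAPDH, POLR2A; bidirectional fit versus DMSO.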

[10] = read-out: Transforming Growth Factor (TGFB1), TGFB1 (gene 7040); experiment: LTEA_HepaRG_TGFB1: Life Technologies and Expression Analysis (LTEA) Assay for Transforming Growth Factor (TGFB1) Transporter using HepaRG (AID 2283533); conditions: mRNA level, 48 h; actives raise or lower the signal
Outline: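 HepaRG, 48 h post-plating, switched to serum-free induction medium; chemicals 100 uM top, half-log, 8 pts, 0.5% DMSO, dup; 48 h exposure; RNA → Fluidigm TaqMan qRT-PCR; norm ACTB/GAPDH/POLR2A; bidirectional fit vs DMSO.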

TIMP1, TIMP1 (gene 7076) = experiment: LTEA_HepaRG_TIMP1: Life Technologies and Expression Analysis (LTEA) Assay for TIMP1 using HepaRG (AID 2283534); conditions: mRNA level, 48 h; actives raise or lower the signal;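 also: TaqMan qRT-PCR signal normalized to ACTB GAPDH and POLR2A housekeeping genes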
Outline: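 Readout is TIMP1 mRNA level measured by qRT-PCR and normalized to three housekeeping genes. Human HepaRG cells were treated for 48 h in duplicate at eight concentrations up to 100 uM (0.5% DMSO); gain or loss fitted against DMSO.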

[11] = read-out: Tumor necrosis factor receptor 1 (TNFRSF1A), TNFRSF1A (gene 7132); experiment: LTEA_HepaRG_TNFRSF1A: Life Technologies and Expression Analysis (LTEA) Assay for Tumor necrosis factor receptor 1 (TNFRSF1A) using HepaRG (AID 2283535); conditions: mRNA level, 48 h; actives raise or lower the signal
Outline: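 Read-out is TNFRSF1A transcript level by TaqMan qRT-PCR, normalized to three housekeeping genes, scored as gain or loss of signal versus 0.5% DMSO. Human HepaRG cells received test chemicals for 48 h at up to 100 uM (half-log series).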

[12] = read-out: Thyroid Hormone Responsive (THRSP), THRSP (gene 7069); experiment: LTEA_HepaRG_THRSP: Life Technologies and Expression Analysis (LTEA) Assay for Thyroid Hormone Responsive (THRSP) using HepaRG (AID 2283536); conditions: mRNA level, 48 h; actives raise or lower the signal
Outline: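 Differentiated HepaRG cells treated 48 h in serum-free induction medium with 8 half-log concentrations up to 100 uM (0.5% DMSO), duplicates. THRSP mRNA by TaqMan qRT-PCR normalised to ACTB, GAPDH, POLR2A; bidirectional fit versus DMSO.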

[13] = read-out: UDP glucuronosyltransferase (UGT1A1), UGT1A1 (gene 54658); experiment: LTEA_HepaRG_UGT1A1: Life Technologies and Expression Analysis (LTEA) Assay for UDP glucuronosyltransferase (UGT1A1) using HepaRG (AID 2283538); conditions: mRNA level, 48 h; actives raise or lower the signal
Outline: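 Human liver HepaRG cultures receive test chemical for 48 h, up to 100 uM in 0.5% DMSO, with phenobarbital induction controls. UGT1A1 mRNA is measured by qRT-PCR and normalized to ACTB, GAPDH and POLR2A.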

[14] = read-out: UDP glucuronosyltransferase (UGT1A6), UGT1A6 (gene 54578); experiment: LTEA_HepaRG_UGT1A6: Life Technologies and Expression Analysis (LTEA) Assay for UDP glucuronosyltransferase (UGT1A6) using HepaRG (AID 2283539); conditions: mRNA level, 48 h; actives raise or lower the signal
Outline: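 HepaRG, 48 h post-plating switch to serum-free induction medium; chemical 48 h, 100 uM top, half-log x8, duplicate, 0.5% DMSO. Phenobarbital 1mM induction control. UGT1A6 mRNA by TaqMan qRT-PCR; gain/loss fit vs DMSO.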

[15] = read-out: X-box binding protein 1 (XBP1), XBP1 (gene 7494); experiment: LTEA_HepaRG_XBP1: Life Technologies and Expression Analysis (LTEA) Assay for X-box binding protein 1 (XBP1) using HepaRG (AID 2283540); conditions: mRNA level, 48 h; actives raise or lower the signal
Outline: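 Transcript levels of XBP1, measured by qRT-PCR and normalised to three housekeeping genes, were fitted bidirectionally relative to 0.5% DMSO controls. Human HepaRG cells received eight-point half-log dilutions from 100 uM for 48 h.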

[16] = ATG_XTT_Cytotoxicity: Cytotoxicity Assessment in the Attagene TRANS-FACTORIAL HepG2 Assay (AID 2283584; active = hit-call score of the fitted dose curve at least 0.9, where 1 is the maximum)
Outline: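 Cells: human HepG2, transiently transfected with MRTU reporter constructs. Exposure 24 h. Readout: XTT, cell number. Baseline/neg ctrl DMSO; loss-of-signal scored.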

[17] = read-out: Cellular tumor antigen p53 (Homo sapiens) (UniProt P04637); experiment: LTEA_HepaRG_TP53: Life Technologies and Expression Analysis (LTEA) Assay for Tumor Protein P53 (TP53) using HepaRG (AID 2283537); conditions: mRNA level, 48 h; actives raise or lower the signal
Outline: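 HepaRG, 48 h exposure, top 100 uM, half-log 8-point, 0.5% DMSO vehicle, duplicates. Read: TP53 mRNA by TaqMan qRT-PCR, normalised to ACTB/GAPDH/POLR2A; bidirectional fit vs DMSO.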

[18] = LTEA_HepaRG_LDH_cytotoxicity: Cytotoxicity Assessment in the Life Technologies and Expression Analysis (LTEA) Assay (AID 2283563; active = hit-call score of the fitted dose curve at least 0.9, where 1 is the maximum)
Outline: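 Cells were thawed and plated for 48 h. Medium was then replaced with serum-free induction medium. Chemicals (8 half-log points, maximum 100 uM, 0.5% DMSO) were added in duplicate for 48 h, after which spent medium was assayed for LDH.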

[19] = TOX21_p53_BLA_p2_viability: Viability Assessment in the Tox21 HCT-116 p53 Agonism Beta-lactamase Assay, Phase 2 (AID 2283591; active = hit-call score of the fitted dose curve at least 0.9, where 1 is the maximum;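 also: compound exposure lasted 16 h at 37 °C; actives lower the ATP signal meaning cytotoxicity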)
Outline: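 HCT116 p53-bla cells, 4000/well, dosed after 5 h plating (217-fold dilution of DMSO stocks) and incubated 16 h at 37C. Viability taken as cellular ATP by CellTiter-Glo luminescence after 30 min RT; signal loss marks cytotoxicity.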

Measured: AC50

Sequence of Nuclear factor erythroid 2-related factor 2 (Homo sapiens) (Q16236 whole entry, looked up): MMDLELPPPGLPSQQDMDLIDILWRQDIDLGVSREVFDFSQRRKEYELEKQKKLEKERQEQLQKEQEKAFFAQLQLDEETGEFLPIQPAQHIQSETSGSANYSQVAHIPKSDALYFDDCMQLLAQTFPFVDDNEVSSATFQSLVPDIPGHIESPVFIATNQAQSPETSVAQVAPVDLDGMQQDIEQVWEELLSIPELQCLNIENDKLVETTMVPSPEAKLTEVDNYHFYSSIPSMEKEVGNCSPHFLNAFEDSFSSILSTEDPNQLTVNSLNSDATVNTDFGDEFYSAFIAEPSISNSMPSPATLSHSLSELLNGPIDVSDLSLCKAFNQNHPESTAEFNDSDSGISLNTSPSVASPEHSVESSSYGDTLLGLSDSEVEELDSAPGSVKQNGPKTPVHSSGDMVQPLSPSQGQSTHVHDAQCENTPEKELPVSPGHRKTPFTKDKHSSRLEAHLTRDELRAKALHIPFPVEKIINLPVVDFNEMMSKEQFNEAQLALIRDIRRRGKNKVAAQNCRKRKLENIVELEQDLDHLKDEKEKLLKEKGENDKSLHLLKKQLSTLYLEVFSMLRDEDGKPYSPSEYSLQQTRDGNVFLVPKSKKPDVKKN
Sequence of Cellular tumor antigen p53 (Homo sapiens) (P04637 whole entry, looked up): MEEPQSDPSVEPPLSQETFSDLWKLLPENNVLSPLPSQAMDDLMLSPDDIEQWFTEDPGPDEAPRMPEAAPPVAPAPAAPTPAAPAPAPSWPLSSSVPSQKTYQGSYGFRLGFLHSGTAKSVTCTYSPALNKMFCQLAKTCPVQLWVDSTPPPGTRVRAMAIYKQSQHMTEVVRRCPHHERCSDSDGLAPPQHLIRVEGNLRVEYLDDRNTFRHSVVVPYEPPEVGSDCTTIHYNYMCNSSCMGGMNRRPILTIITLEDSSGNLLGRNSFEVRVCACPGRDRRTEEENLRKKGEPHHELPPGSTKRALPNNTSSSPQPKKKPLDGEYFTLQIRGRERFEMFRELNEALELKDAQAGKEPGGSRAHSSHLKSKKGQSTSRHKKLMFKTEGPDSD
Sequence of Signal transducer and activator of transcription 3 (Homo sapiens) (P40763 whole entry, looked up): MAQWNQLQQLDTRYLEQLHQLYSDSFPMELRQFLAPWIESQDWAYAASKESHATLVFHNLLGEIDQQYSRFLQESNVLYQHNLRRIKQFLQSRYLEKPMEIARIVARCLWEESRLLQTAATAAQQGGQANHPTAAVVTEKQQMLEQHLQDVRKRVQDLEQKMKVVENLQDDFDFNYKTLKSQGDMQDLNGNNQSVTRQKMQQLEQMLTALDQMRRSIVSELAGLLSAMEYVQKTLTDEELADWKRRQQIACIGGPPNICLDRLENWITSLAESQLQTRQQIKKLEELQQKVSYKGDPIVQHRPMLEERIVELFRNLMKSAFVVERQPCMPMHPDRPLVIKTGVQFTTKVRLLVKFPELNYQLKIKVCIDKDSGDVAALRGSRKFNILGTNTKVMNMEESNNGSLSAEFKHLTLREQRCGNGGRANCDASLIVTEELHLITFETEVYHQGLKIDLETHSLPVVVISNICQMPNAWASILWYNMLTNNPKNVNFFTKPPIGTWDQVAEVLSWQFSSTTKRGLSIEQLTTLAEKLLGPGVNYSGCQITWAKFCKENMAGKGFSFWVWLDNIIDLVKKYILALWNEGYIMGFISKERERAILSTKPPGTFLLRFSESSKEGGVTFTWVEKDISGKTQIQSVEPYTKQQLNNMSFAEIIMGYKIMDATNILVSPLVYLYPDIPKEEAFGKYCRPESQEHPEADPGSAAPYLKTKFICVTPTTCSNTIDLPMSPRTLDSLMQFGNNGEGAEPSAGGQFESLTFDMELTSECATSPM

CC(=O)O
not listed: [17] | [18] | [19]
inactive: all other assays above

c1ccc2occc2c1
inactive: all assays above

CC1=C(C)S(=O)(=O)CCS1(=O)=O
active: [1] 82.1 µM | [2] 62 µM | [4] 65.7 µM | [7] 88.2 µM | [9] 50 µM | [12] 80 µM | [17] 50 µM | [14] 0.282 µM | [15] 91 µM
inactive: all other assays above

CC(N)=O
active: [11] 0.243 µM
not listed: [17] | [18] | [19]
inactive: all other assays above

Cc1ccc(C(C)(C)C)c(O)c1
not listed: [7]
inactive: all other assays above

CCc1nc(N)nc(N)c1-c1ccc(Cl)cc1
active: [1] 21.1 µM | [2] 50 µM | [8] 1.33 µM | [12] 76.3 µM | [19] 17.2 µM and 11.8 µM
inactive: [3] | [4] | [5] | [6] | [7] | [9] | [10] | TIMP1, TIMP1 (gene 7076) | [11] | [17] | [13] | [14] | [15] | [16] | [19]

C=CCCCCCCCCCCCC
not listed: [12] | [18] | [19]
inactive: all other assays above
